In this test the target is ATP-binding cassette sub-family B member 6 (Homo sapiens) (UniProt Q9NP58). In words: concentration-dependent ABCB6 porphyrin transport blockade – K562-ABCB6 cells, flow cytometry, cherry pick 1, dose response (AID 623955). The following applies: K562-ABCB6 porphyrin fluorescence, 1 h; series mostly up to 100 µM. In general terms: Flow cytometry measures light scatter and fluorescence of single cells or particles in a stream.

Entries with a potency or affinity are not part of this list. Calls of active or inactive are those of the source.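 Rule for the calls: active = fitted EC50, the concentration giving half the signal drop, under 100 µM; inactive = the rest.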

This passage reports outcome results from PubChem BioAssay AID623955 (NMMLSC, 2012).

ATP-binding cassette sub-family B member 6 (Homo sapiens), sequence (Q9NP58 whole entry, looked up): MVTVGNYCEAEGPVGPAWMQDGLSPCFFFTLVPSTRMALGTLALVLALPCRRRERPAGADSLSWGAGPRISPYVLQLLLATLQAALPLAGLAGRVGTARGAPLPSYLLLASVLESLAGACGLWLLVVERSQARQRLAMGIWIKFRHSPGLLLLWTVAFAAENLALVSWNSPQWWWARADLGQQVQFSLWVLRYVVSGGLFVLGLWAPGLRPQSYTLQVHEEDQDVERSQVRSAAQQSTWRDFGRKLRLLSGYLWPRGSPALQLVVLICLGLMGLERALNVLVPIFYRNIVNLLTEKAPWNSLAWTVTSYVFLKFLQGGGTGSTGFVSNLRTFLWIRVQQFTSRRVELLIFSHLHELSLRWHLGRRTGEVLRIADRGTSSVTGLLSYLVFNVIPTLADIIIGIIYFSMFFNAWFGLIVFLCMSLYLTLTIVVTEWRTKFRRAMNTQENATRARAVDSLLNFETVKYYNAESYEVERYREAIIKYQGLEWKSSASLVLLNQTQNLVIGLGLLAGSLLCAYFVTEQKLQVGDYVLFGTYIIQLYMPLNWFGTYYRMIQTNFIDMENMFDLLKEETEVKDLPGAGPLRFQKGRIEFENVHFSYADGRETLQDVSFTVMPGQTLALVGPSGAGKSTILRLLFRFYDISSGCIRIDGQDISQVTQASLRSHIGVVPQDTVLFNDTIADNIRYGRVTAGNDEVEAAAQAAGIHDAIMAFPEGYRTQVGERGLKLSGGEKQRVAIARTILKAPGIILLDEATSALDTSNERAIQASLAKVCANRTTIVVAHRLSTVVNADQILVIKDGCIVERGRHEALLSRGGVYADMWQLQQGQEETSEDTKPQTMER

As for `CCc1ccc(CNC(=O)C2Cc3cc(S(=O)(=O)N4CCCC4)ccc3N2C(C)=O)cc1` (centres undefined), the compound was classed as inactive. Consider `CC1CCN(c2ccc3nnc(CCC(=O)NC(C)C)n3n2)CC1`, for which the compound was called inactive.

With `CCOCCCNC(=O)CCc1nnc2ccc(N3CCCCC3)nn12`, the outcome was inactive. Under `CCC(C)NC(=O)CCc1nnc2ccc(N3CCC(C)CC3)nn12` (centres undefined) stands “inactive”. Under `CCN(CC)CCNC(=O)CCc1nnc2ccc(N3CCC(C)CC3)nn12` stands “inactive”; under `CCOC(=O)CNC(=O)CCc1nnc2ccc(N3CCC(C)CC3)nn12`, “inactive”. Under `CC1CC(C)CN(C(=O)CCc2nnc3ccc(N4CCCCC4)nn23)C1` (centres undefined) stands “inactive”; under `CCCNC(=O)CCc1nnc2ccc(N3CCC(C)CC3)nn12`, “inactive”. `CCOC(=O)C(C)NC(=O)CCc1nnc2ccc(N3CCCCC3)nn12` (centres undefined): the compound was classed as inactive.

On to `O=C(CCc1nnc2ccc(N3CCC4(CC3)OCCO4)nn12)N1CCCCC1`, for which the compound was classed as inactive. Under `CN1CCN(C(=O)CCc2nnc3ccc(N4CCC5(CC4)OCCO5)nn23)CC1` stands “inactive”; under `CC1CCN(c2ccc3nnc(CCC(=O)N4CCCCC4)n3n2)CC1`, “inactive”; under `CC1CCN(c2ccc3nnc(CCC(=O)NCCCOC(C)C)n3n2)CC1`, “inactive”. The same measure for `COCCNC(=O)CCc1nnc2ccc(N3CCC(C)CC3)nn12`: “inactive”; for `CC(C)CCNC(=O)CCc1nnc2ccc(N3CCC(C)CC3)nn12`: “inactive”; for `COC(=O)C(NC(=O)CCc1nnc2ccc(N3CCCCC3)nn12)C(C)C` (centres undefined): “inactive”. Under `CCOC(=O)N1CCN(CC(=O)Nc2ccc(C)cc2)CC1` stands “inactive”. Turning to `O=C(CN1CCCCC1)Nc1cccc(Br)c1`, the compound was called inactive. Under `COC(=O)C(NC(=O)CCc1nnc2ccc(N3CCC(C)CC3)nn12)C(C)C` (centres undefined) stands “inactive”; under `COCCCNC(=O)CCc1nnc2ccc(N3CCC(C)CC3)nn12`, “inactive”; under `CCN1CCN(C(=O)CCc2nnc3ccc(N4CCC5(CC4)OCCO5)nn23)CC1`, “inactive”.

`CCOC(=O)C1CCN(C(=O)CCc2nnc3ccc(N4CCN(C)CC4)nn23)CC1`: the outcome was inactive.

`CC1CCN(C(=O)CCc2nnc3ccc(N4CCC5(CC4)OCCO5)nn23)CC1`: the outcome was inactive. The same measure for `CCOC(=O)C(C)NC(=O)CCc1nnc2ccc(N3CCC(C)CC3)nn12` (centres undefined): “inactive”.
